According to PubChem BioAssay (NCATS):
Inconclusive results are not listed. Activity calls are given as the source filed them. Unless noted, calls come from the whole dose curve.

System: not listed separately
Experiment: qHTS for Inhibitors of the Functional Ribonucleoprotein Complex (vRNP) of Lymphocytic Choriomeningitis Arenaviruses (LCMV): Viability assay - alamar blue signal for LCMV Primary Screen (AID 1347085; calls by dose curve; tested in HEK293 reporter line; note: nearly all actives have a fitted effect of over 80% in size)
Conditions: alamar blue viability counter-screen, LCMV vRNP screen cells; series mostly up to 57.5 µM; activity change, negative = lower viability: at the top concentration
% is set by controls: 0 for no effect and ±100 for the full control effect.

Compound	activity change, negative = lower viability
C[C@]12CCC(=O)C=C1[C@@H]1CC1[C@H]1[C@H]3[C@@H]4C[C@H]4[C@@]4(CCC(=O)O4)[C@@]3(C)CC[C@H]12 (stereo not given in full)	18.7% (inactive)
O=c1c(-c2ccc(O)cc2)coc2cc(OC3OC(CO)C(O)C(O)C3O)ccc12 (stereo not given)	9.38% (inactive)
COc1cc(OC)c2c(-c3ccccc3)cc(=O)oc2c1	-17.9% (inactive)
COc1ccc(-c2cnc(-c3cccnc3)o2)cc1	3.21% (inactive)
COc1cc(C(C)=O)cc(OC)c1O	21.6% (inactive)
C=C1C2CC[C@]3(CCC4[C@@]5(C)CCC[C@@]4(CN(CCO)C5)[C@@H]3C2)[C@@H]1O (stereo not given in full)	-0.81% (inactive)
COc1c2c(cc3oc(C)cc(=O)c13)OC(C(C)(C)OC1OC(CO)C(O)C(O)C1O)C2 (stereo not given)	-2.69% (inactive)
CCN1CC2(COC(=O)c3ccccc3N)CCC(OC)C34C5CC6C(OC)CC(O)(C5C6OC)C(O)(C(OC)C23)C14 (stereo not given)	7.19% (inactive)
O=C1C=C(C2OC(CO)C(O)C2O)C(=O)N1 (stereo not given)	16.2% (inactive)
COC(=O)C1=CO[C@@H](O)[C@@H]2C(CO)=CC[C@@H]12	-9.2% (inactive)
CC(=O)OC(C)c1ccccc1 (stereo not given)	-46.1% [at 115 µM] (inactive)
CC(c1c(O)c2ccccc2[nH]c1=O)C1(C)CCC(O)C(C)(C)O1 (stereo not given)	2.22% (inactive)
COc1cc(C)c(C(=O)Oc2cc(C)c(C(=O)O)c(O)c2C)c(O)c1C(=O)O	33.5% (inactive)
O=C(CCCO)CCCCCCCCC[C@H]1N[C@H](CO)[C@@H](O)[C@@H]1O	6.92% (inactive)
COc1c2ccoc2c(OC[C@@H](OC(C)=O)C(C)(C)O)c2oc(=O)ccc12	-5.59% (inactive)
CC1=CCC2C(C1)C2(C)C (stereo not given)	3.89% [at 115 µM] (inactive)
CC/C=C\C/C=C\C/C=C\C/C=C\C=C\C(O)CCCC(=O)O (stereo not given)	6.07% [at 0.757 µM] (inactive)
O=C(Nc1ncc(SCCN2CCCC2)s1)[C@]1(c2ccc(S(=O)(=O)C3CC3)cc2)C[C@@H]1C1CCCCC1	-2.14% (inactive)
CC[C@]1(O)C[C@@H]2CN(CCc3c([nH]c4ccccc34)[C@@](C(=O)OC)(c3cc4c(cc3OC)N(C=O)[C@@H]3C45CCN4CC=C[C@](CC)([C@H]45)[C@@H](OC(C)=O)[C@]3(O)C(=O)OC)C2)C1 (stereo not given in full)	2.3% (inactive)
C=C(C)[C@@H]1CCC2=CC(=O)C[C@@H](C)[C@]2(C)C1	21.7% [at 115 µM] (inactive)

Compound	activity change, negative = lower viability
C[C@]12O[C@H](C[C@@]1(O)C(=O)O)n1c3ccccc3c3c4c(c5c6ccccc6n2c5c31)CNC4=O	6.16% [at 5.82 µM] (inactive)
COC(=O)Nc1ccc(C)c(NC(=O)OC)c1	0.773% (inactive)
CC(C)=CCc1c(O)cc(O)c2c1OC(c1ccc(O)cc1)CC2=O (stereo not given)	6.51% (inactive)
[3H]C([3H])([3H])C(O)(CCC[C@@H](C)C1CC[C@H]2/C(=C/C=C3/C[C@@H](O)CCC3=C)CCC[C@]12C)C([3H])([3H])[3H] (stereo not given in full)	3.12% (inactive)
C/C(=C/C=C/[C@@H](C)C(=O)O)[C@H]1CN[C@H](C(=O)O)[C@H]1CC(=O)O	13.2% (inactive)
O=C1c2ccccc2C(=O)c2c(O)ccc(O)c21	-12.7% (inactive)
CC/C=C\CCOC(=O)CC	5% (inactive)
CCC1(CC)C(=O)NC(=O)N(c2ccccc2)C1=O	12.2% (inactive)
O=C(O)c1cccc(Br)c1	15.5% (inactive)
c1cnc2c(-c3nccc4c3[nH]c3ccccc34)cccc2c1	-23.1% (inactive)
CC1C2CC(CC2C2CCCC(O)C2)C1(C)C (stereo not given)	-8.2% (inactive)
COc1cc2c(cc1OC)OC(C)(C)C=C2	2.95% (inactive)
CS(C)(=O)=O	1.76% (inactive)
C=C(C)[C@@H]1CCC2(C(=O)O)CC[C@]3(C)[C@H](CC[C@@H]4[C@@]5(C)CCC(=O)C(C)(C)[C@@H]5CC[C@]43C)[C@@H]12 (stereo not given in full)	11.6% (inactive)
O=C(CCCCO)CCCCCCCC[C@H]1N[C@H](CO)[C@H](O)[C@@H]1O[C@@H]1O[C@H](CO)[C@@H](O)[C@H](O)[C@H]1O	4.2% (inactive)
O=C1N[C@@H](Cc2cnc[nH]2)C(=O)N2CCC[C@@H]12	2.58% (inactive)
CC1=CCC(O)(C(C)C)CC1 (stereo not given)	19.7% [at 115 µM] (inactive)
COc1cc(O)c2c(=O)c3c(OC)c(O)ccc3oc2c1	-1.19% (inactive)
CC(=O)[C@@]1(O)CCC2C3CC[C@H]4C[C@@H](O)CC[C@]4(C)C3CC[C@@]21C (stereo not given in full)	7.67% (inactive)
c1ccc2c(c1)CCC[C@H]2Nc1nc2ccccc2[nH]1	-0.066% (inactive)

Target: Nucleoprotein (Lymphocytic choriomeningitis virus (strain Armstrong)) (UniProt P09992)
Experiment: qHTS for Inhibitors of the Functional Ribonucleoprotein Complex (vRNP) of Lymphocytic Choriomeningitis Arenaviruses (LCMV): LCMV Primary Screen - GLuc reporter signal (AID 1347086); note: nearly all actives have a fitted effect of over 70% in size
Conditions: LCMV minigenome vRNP cell assay, Gaussia luciferase reporter; series mostly up to 57.5 µM; activity change, negative = inhibition: at the top concentration

Chain of Nucleoprotein (Lymphocytic choriomeningitis virus (strain Armstrong)) (P09992 whole entry, looked up): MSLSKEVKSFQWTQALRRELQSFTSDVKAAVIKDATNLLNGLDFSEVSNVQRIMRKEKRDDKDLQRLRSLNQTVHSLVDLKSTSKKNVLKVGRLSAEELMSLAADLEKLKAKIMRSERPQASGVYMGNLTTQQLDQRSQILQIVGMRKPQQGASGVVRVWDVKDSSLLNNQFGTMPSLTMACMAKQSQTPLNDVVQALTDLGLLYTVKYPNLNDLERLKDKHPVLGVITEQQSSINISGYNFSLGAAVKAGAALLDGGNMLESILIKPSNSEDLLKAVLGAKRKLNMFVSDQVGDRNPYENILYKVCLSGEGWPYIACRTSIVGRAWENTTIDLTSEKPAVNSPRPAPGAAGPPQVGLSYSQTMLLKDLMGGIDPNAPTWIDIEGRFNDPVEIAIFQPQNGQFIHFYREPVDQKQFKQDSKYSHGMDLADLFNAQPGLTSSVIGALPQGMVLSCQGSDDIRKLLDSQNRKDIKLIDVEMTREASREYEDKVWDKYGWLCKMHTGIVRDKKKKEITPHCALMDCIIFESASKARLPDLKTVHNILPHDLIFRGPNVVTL

Compound	activity change, negative = inhibition
C[C@]12CCC(=O)C=C1[C@@H]1CC1[C@H]1[C@H]3[C@@H]4C[C@H]4[C@@]4(CCC(=O)O4)[C@@]3(C)CC[C@H]12 (stereo not given in full)	-0.305% (inactive)
O=c1c(-c2ccc(O)cc2)coc2cc(OC3OC(CO)C(O)C(O)C3O)ccc12 (stereo not given)	22.2% (inactive)
COc1cc(OC)c2c(-c3ccccc3)cc(=O)oc2c1	-7.74% (inactive)
COc1ccc(-c2cnc(-c3cccnc3)o2)cc1	-12.4% (inactive)
COc1cc(C(C)=O)cc(OC)c1O	-5.95% (inactive)
C=C1C2CC[C@]3(CCC4[C@@]5(C)CCC[C@@]4(CN(CCO)C5)[C@@H]3C2)[C@@H]1O (stereo not given in full)	8.53% (inactive)
COc1c2c(cc3oc(C)cc(=O)c13)OC(C(C)(C)OC1OC(CO)C(O)C(O)C1O)C2 (stereo not given)	-6.08% (inactive)
CCN1CC2(COC(=O)c3ccccc3N)CCC(OC)C34C5CC6C(OC)CC(O)(C5C6OC)C(O)(C(OC)C23)C14 (stereo not given)	3.02% (inactive)
O=C1C=C(C2OC(CO)C(O)C2O)C(=O)N1 (stereo not given)	7.88% (inactive)
COC(=O)C1=CO[C@@H](O)[C@@H]2C(CO)=CC[C@@H]12	-0.258% (inactive)
CC(=O)OC(C)c1ccccc1 (stereo not given)	-5.63% [at 115 µM] (inactive)
CC(c1c(O)c2ccccc2[nH]c1=O)C1(C)CCC(O)C(C)(C)O1 (stereo not given)	-2.38% (inactive)
COc1cc(C)c(C(=O)Oc2cc(C)c(C(=O)O)c(O)c2C)c(O)c1C(=O)O	10.2% (inactive)
O=C(CCCO)CCCCCCCCC[C@H]1N[C@H](CO)[C@@H](O)[C@@H]1O	13% (inactive)
COc1c2ccoc2c(OC[C@@H](OC(C)=O)C(C)(C)O)c2oc(=O)ccc12	7.8% (inactive)
CC1=CCC2C(C1)C2(C)C (stereo not given)	-1.74% [at 115 µM] (inactive)
CC/C=C\C/C=C\C/C=C\C/C=C\C=C\C(O)CCCC(=O)O (stereo not given)	1.64% [at 0.757 µM] (inactive)
O=C(Nc1ncc(SCCN2CCCC2)s1)[C@]1(c2ccc(S(=O)(=O)C3CC3)cc2)C[C@@H]1C1CCCCC1	-1.74% (inactive)
CC[C@]1(O)C[C@@H]2CN(CCc3c([nH]c4ccccc34)[C@@](C(=O)OC)(c3cc4c(cc3OC)N(C=O)[C@@H]3C45CCN4CC=C[C@](CC)([C@H]45)[C@@H](OC(C)=O)[C@]3(O)C(=O)OC)C2)C1 (stereo not given in full)	-9.09% (inactive)
C=C(C)[C@@H]1CCC2=CC(=O)C[C@@H](C)[C@]2(C)C1	1.16% [at 115 µM] (inactive)

Compound	activity change, negative = inhibition
C[C@]12O[C@H](C[C@@]1(O)C(=O)O)n1c3ccccc3c3c4c(c5c6ccccc6n2c5c31)CNC4=O	25.9% [at 5.82 µM] (inactive)
COC(=O)Nc1ccc(C)c(NC(=O)OC)c1	12.4% (inactive)
CC(C)=CCc1c(O)cc(O)c2c1OC(c1ccc(O)cc1)CC2=O (stereo not given)	10.4% (inactive)
[3H]C([3H])([3H])C(O)(CCC[C@@H](C)C1CC[C@H]2/C(=C/C=C3/C[C@@H](O)CCC3=C)CCC[C@]12C)C([3H])([3H])[3H] (stereo not given in full)	-30.2% (inactive)
C/C(=C/C=C/[C@@H](C)C(=O)O)[C@H]1CN[C@H](C(=O)O)[C@H]1CC(=O)O	13.8% (inactive)
O=C1c2ccccc2C(=O)c2c(O)ccc(O)c21	-18.6% (inactive)
CC/C=C\CCOC(=O)CC	-5.11% (inactive)
CCC1(CC)C(=O)NC(=O)N(c2ccccc2)C1=O	19.4% (inactive)
O=C(O)c1cccc(Br)c1	4.89% (inactive)
c1cnc2c(-c3nccc4c3[nH]c3ccccc34)cccc2c1	-9.99% (inactive)
CC1C2CC(CC2C2CCCC(O)C2)C1(C)C (stereo not given)	-5.73% (inactive)
COc1cc2c(cc1OC)OC(C)(C)C=C2	11.8% (inactive)
CS(C)(=O)=O	1.08% (inactive)
C=C(C)[C@@H]1CCC2(C(=O)O)CC[C@]3(C)[C@H](CC[C@@H]4[C@@]5(C)CCC(=O)C(C)(C)[C@@H]5CC[C@]43C)[C@@H]12 (stereo not given in full)	0.573% (inactive)
O=C(CCCCO)CCCCCCCC[C@H]1N[C@H](CO)[C@H](O)[C@@H]1O[C@@H]1O[C@H](CO)[C@@H](O)[C@H](O)[C@H]1O	-5.97% (inactive)
O=C1N[C@@H](Cc2cnc[nH]2)C(=O)N2CCC[C@@H]12	10.2% (inactive)
CC1=CCC(O)(C(C)C)CC1 (stereo not given)	22.6% [at 115 µM] (inactive)
COc1cc(O)c2c(=O)c3c(OC)c(O)ccc3oc2c1	15.6% (inactive)
CC(=O)[C@@]1(O)CCC2C3CC[C@H]4C[C@@H](O)CC[C@]4(C)C3CC[C@@]21C (stereo not given in full)	4.05% (inactive)
c1ccc2c(c1)CCC[C@H]2Nc1nc2ccccc2[nH]1	-3.46% (inactive)
